The values that follow come from PubChem BioAssay.

The nature of test [1]: polyglutamine-triggered caspase-3 activation inhibitors, cell-based (AID 1583). The settings on record: polyglutamine-induced caspase-3 activation, cell assay; stronger effect = higher value;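 tested at 10 µM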.
A short description of test [2]: suppressors of polyQ aggregation in yeast, 75Q-TubU reporter (AID 1593). The settings on record: Yeast 75Q polyglutamine aggregation reporter.
Test [3] in a line: inhibitors of mitochondrial cytochrome c release, biochemical, purified mitochondria (AID 1603).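 Note: mouse liver mitochondria challenged with calcium chloride; signal normalized to the plate average as 100%.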 The settings on record: stronger effect = lower value.
Test [4] is described as follows: inhibitors of polyQ protein aggregation (AID 1604). The settings on record: polyglutamine-induced protein aggregation inhibition assay; stronger effect = higher value; tested at 2.5 µM.
Test [5] can be described thus: enhancers of glutamate uptake in motor neurons, MN-1 cell line (AID 1612).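 Note: tested at 1 µM final; 0% = mean of DMSO vehicle wells on each plate; positive means more glutamate uptake than control and negative means less.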 The settings on record: MN-1 motor neuron cells, stronger effect = higher value.
Test [6] in a line: Cy5 fluorescence interference with SSB-bound oligo, artefact control for HCV NS3 helicase inhibitor project, biochemical, NIH Clinical Collection, E. coli SSB (AID 743268; call rule not given here).
The test system of test [7] is Hepatitis C virus NS3 helicase. Put plainly: HCV NS3 helicase inhibitors, primary screen, biochemical, fluorescence polarization, NIH Clinical Collection (AID 743270; call rule not given here). The settings on record: NS3 helicase binding to Cy5-dT15 DNA, stronger effect = higher value, concentration not given here. A general note: In fluorescence polarisation assays a small probe gives low polarisation when free and higher when bound to something large.

Test [8] deals with Single-stranded DNA-binding protein (Escherichia coli (strain K12)) (UniProt P0AGE0). Put plainly: E. coli SSB displacement from DNA, counter-screen for HCV NS3 helicase inhibitor project, biochemical, fluorescence polarization, NIH Clinical Collection (AID 743271; in the data active = inhibition above about 28%). The settings on record: stronger effect = higher value, concentration not given here. On the technique in general: A counterscreen serves to expose hits that act by an unwanted route or on another target.

A short description of test [9]: fluorescence interference in NS3h assay format, artefact control for HCV NS3 helicase inhibitor project, biochemical, NIH Clinical Collection (AID 743272; call rule not given here;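 note: HCV NS3 helicase with a Cy5 labelled single stranded DNA probe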). The settings on record: fluorescence interference counterscreen, stronger effect = lower value.
Test [10] in a line: viability rescue of complex I mutant cybrids, primary screen, cell-based, galactose medium, ATP luminescence (AID 1645843;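 active = z-score of at least 1.8 in each of two replicates, scored against plate mean and spread of sample wells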;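 note: positive z means more ATP and so rescue of galactose-driven cybrid death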). The settings on record: complex I mutant cybrid cells, 72 h, stronger effect = higher value.
Test [11] deals with F380Y/beta4. Kind of test: modulators of BK channel variants, profiling panel, selectivity assay, cell-based, U2OS BacMam, thallium flux, beta subunits (AID 1259406).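 Note: initial slope of Thallos dye fluorescence rise after thallium is added; log ratio against the mean of 0.3% DMSO vehicle wells on the same plate.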 The settings on record: at 30 µM.
The target of test [12] is Calcium-activated potassium channel subunit alpha-1 (Homo sapiens) + Leucine-rich repeat-containing protein 26 (Homo sapiens) (UniProt Q12791+Q2I0M4). The test is described as above. The settings on record: F380Y/Slo1WT/gamma1, at 30 µM.
Calcium-activated potassium channel subunit alpha-1 (Homo sapiens) + Leucine-rich repeat-containing protein 26 (Homo sapiens), sequence (Q2I0M4 whole entry, looked up, one chain of several): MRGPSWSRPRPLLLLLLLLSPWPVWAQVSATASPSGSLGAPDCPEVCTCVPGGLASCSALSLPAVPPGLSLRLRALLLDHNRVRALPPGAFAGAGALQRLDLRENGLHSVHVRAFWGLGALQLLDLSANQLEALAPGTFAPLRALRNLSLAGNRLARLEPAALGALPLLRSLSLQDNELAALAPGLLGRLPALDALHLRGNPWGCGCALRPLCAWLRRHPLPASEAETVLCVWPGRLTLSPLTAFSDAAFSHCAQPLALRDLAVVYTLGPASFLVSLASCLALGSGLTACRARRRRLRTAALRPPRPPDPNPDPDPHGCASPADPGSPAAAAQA
Test [13] has as its system R275C. The test is described as above. The settings on record: at 30 µM.
Test [14] relates to R275C/beta1. The test is described as above. The settings on record: at 30 µM.
For test [15], the system named is R275C/beta2Delta. Described as above. The settings on record: at 30 µM.
Test [16] deals with R275C/beta4. The test is described as above. The settings on record: at 30 µM.
Test [17] relates to R275C/Slo1WT/beta2. The description is as above. The settings on record: at 30 µM.

“And” between values parts separate entries of the source, which are not always exact repeats. Equal values may be shown once. The source made the active and inactive calls.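 Rule for the calls, unless noted: active = thallium flux through the channel raised or lowered by more than 3 SD from vehicle-only wells, actives on both sides; inactive = the rest.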

A word on the inhibition: it is the relative decrease from the control value, in per cent. For the compound `CCc1nc(N)nc(N)c1-c1ccc(Cl)cc1`, the results for the inhibition in test [1], in [7] and in [8] were -13.9%, -1.36% (inactive) and 1.81% (inactive), respectively. The compound further yielded a score in test [2] of 1.35. The cytochrome c release ratio in test [3] amounted to 1.05. For the same compound, the inhibition of aggregation in test [4] was 85.8%. Also, in test [5], the glutamate uptake change amounted to 14.1%. In addition, the fluorescence ratio was 0.95 (inactive) in test [6] and 0.94 (inactive) in test [9]. For the same compound, the z-score in [10] is 0.72 (inactive). Moreover, the log fold change Tl+ flux is -0.0112 (inactive) in test [11]; -0.0172 (inactive) in test [12]; -0.00785 (inactive) in test [13]; -0.00379 (inactive) in [14]; 0.00565 (inactive) in test [15]; -0.00455 (inactive) in [16]. Also, the log fold change Tl+ flux in test [17] was -0.0705 (inactive).

Regarding `OC(CCN1CCCC1)(c1ccccc1)C1CCCCC1` (stereo not given), the inhibition in test [1] was 2.81%; in test [7], -3.18% (inactive); in test [8], -3.53% (inactive). The same compound had a score in test [2] of 1.52. In addition, the cytochrome c release ratio in [3] is 0.63. In addition, in test [4], the inhibition of aggregation was found to be 69.2%. The glutamate uptake change in test [5] came out at 2.81%. Besides, the fluorescence ratio is 1.04 (inactive) in [6] and 1.03 (inactive) in test [9]. Moreover, the z-score in test [10] is -0.65 (inactive). In addition, the log fold change Tl+ flux in test [11] is 0.131 (active); in test [12] it was 0.011 (inactive); in test [13], 0.00132 (inactive); in [14] it was 0.0416 (inactive); in test [15], -0.0288 (inactive); in [16] it was 0.068 (inactive). Also, the log fold change Tl+ flux in [17] is -0.0137 (inactive).

On to `Clc1ccc2c(c1)C(N1CCNCC1)=Nc1ccccc1O2`, for which the inhibition was 0.62% in test [1], -4.09% (inactive) in [7] and -1.24% (inactive) in test [8]. Also, the score in test [2] was 1.21. In test [3], the cytochrome c release ratio was 0.82. For the same compound, the inhibition of aggregation in [4] was -0.07%. Also, in test [5], the glutamate uptake change amounted to 35.9%. The results for the fluorescence ratio in test [6] and in test [9] were 0.92 (inactive) and 0.96 (inactive), respectively. Moreover, the z-score in test [10] was -1.01 (inactive) and 0.165 (inactive) and -1.17 (inactive). The log fold change Tl+ flux was 0.0652 (inactive) in test [11]; -0.0105 (inactive) in test [12]; 0.021 (inactive) in [13]; 0.123 (active) in [14]; 0.0319 (inactive) in test [15]; 0.0104 (inactive) in [16]. Besides, the log fold change Tl+ flux in test [17] is 0.0256 (inactive).

For the compound `NC(=O)c1cnccn1`, the inhibition in test [1] was -0.34%; in [7] it was -4.09% (inactive); in test [8], -2.76% (inactive). Moreover, the score in test [2] amounted to 1.27. Moreover, the cytochrome c release ratio in [3] amounted to 1.22. For the same compound, in [4], the inhibition of aggregation worked out at 69.8%. In test [5], the glutamate uptake change was determined as 25.2%. The fluorescence ratio in test [6] is 0.1 (active); in test [9], 0.96 (inactive). Further, the z-score in [10] is 0.985 (inactive) and -0.015 (inactive). In addition, the log fold change Tl+ flux in [11] was 0.0145 (inactive); in [12], -0.0208 (inactive); in [13], -0.0218 (inactive); in test [14] it was 0.0553 (inactive); in test [15], -0.0119 (inactive); in test [16] it was -0.0116 (inactive). Besides, the log fold change Tl+ flux in [17] is 0.0474 (inactive).

With `Cc1cn([C@H]2C[C@H](N=[N+]=[N-])[C@@H](CO)O2)c(=O)[nH]c1=O`, the inhibition in test [1] was -8.49%; in test [7], -3.18% (inactive); in test [8], -2.76% (inactive). Moreover, the score in test [2] was 1.46. In addition, the cytochrome c release ratio in [3] is 1.1. Besides, the inhibition of aggregation in [4] was determined as 48.1%. The glutamate uptake change in test [5] is -23.5%. Also, the fluorescence ratio was 1.05 (inactive) in test [6] and 1.04 (inactive) in [9]. Besides, in test [10], the z-score was 0.4 (inactive) and 0.685 (inactive). Also, the log fold change Tl+ flux in test [11] was 0.0148 (inactive); in [12] it was 0.0181 (inactive); in [13], -0.0157 (inactive); in test [14], -0.0324 (inactive); in test [15] it was 0.0219 (inactive); in test [16] it was 0.00485 (inactive). Also, the log fold change Tl+ flux in test [17] was 0.022 (inactive).
